The results in this text go back to PubChem BioAssay.

The target of the first assay is Calmodulin-1 (Homo sapiens) (UniProt P0DP23). In words: small molecules binding Ca-loaded calmodulin-1 – biochemical, small-molecule microarray, Cy5-labelled CALM1, plus calcium, artefact control for SMM control-protein annotation, profiling panel (AID 1112).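 Further: score merges spot fluorescence with signal to noise from triplicate slides.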 Conditions: Cy5-CALM1 binding fluorescence, higher = more signal.
For the compound `CCOC(=O)[C@H](Cc1ccccc1)NC(=O)CCC1CC(OC(=O)NCc2cccc3ccccc23)CC2(CCCC(COC(=O)NCCOc3ccccc3)O2)O1` (stereo partly specified), the composite z-score is -0.378.
Same read-out and setting: with `CCc1cc2c(nc1CC)CCN(CCC(C)=NOC[C@@H](C)[C@H](OCc1ccccc1)C(C)C)C2` the figure was -0.139.
The same measure, in the same setting: with `O=C1CCCC=C1C(O)C1CCCCC1` (stereo unspecified) the figure was -0.389; with `CC(C)=CCCC(C)=CCON=C1C[C@@H](O)[C@@H](O)[C@@H]2[C@@H]3C(=O)N(Cc4ccc5c(c4)OCO5)C(=O)[C@@H]3CC[C@@H]12`, -0.0661; with `CC(C)=CCCC(C)=CCON=C1[C@H]2CCn3c(=O)n(-c4ccccc4)c(=O)n3[C@H]2[C@H](O)[C@@H]2O[C@H]12`, -0.807.
On the same count and under the same terms, next, `C=CCOCC1CN2[C@@H](CC[C@@H](C)[C@@H]2c2ccc(Br)cc2)C(=O)O1` (stereo partly specified): -0.78; `CCCC[C@H]1CN2[C@@H](CC[C@@H](C)[C@@H]2c2ccc(Br)cc2)C(=O)O1`: -0.0228; `CC(C)CON=C1[C@H]2CCn3c(=O)n(C)c(=O)n3[C@H]2[C@H](O)[C@@H]2O[C@H]12`: -0.609.
Consider `O=C1C=C[C@@H](O)[C@@H]2[C@@H]3C(=O)N(c4cccc(Oc5ccccc5)c4)C(=O)[C@@H]3CC[C@@H]12`, for which the composite z-score is -0.477.
Turning to `Cc1cc(C)c(-c2cc([C@H](C)ON=C[C@@H](C)[C@H](OCc3ccccc3)C(C)C)on2)c(C)c1`, the composite z-score is -0.34.
Turning to `C[C@@H]1C=CCC(=O)OC[C@H](C)C(=O)N[C@@H](Cc2ccccc2)C(=O)OC1`, the composite z-score is -0.62.
On the same count and under the same terms, with `CCOC(=O)NN=C1C[C@@H](O)[C@@H](O)[C@@H]2[C@@H]3C(=O)N(C[C@@H]4CCCO4)C(=O)[C@@H]3CC[C@H]12` the figure was -0.593; with `COc1ccc(-c2cnnc(CCCn3ccnc3-c3ccccc3)n2)cc1`, -0.686; with `CCOC(=O)[C@H](Cc1ccccc1)NC(=O)CCC1CC(OC(=O)NCc2ccc3c(c2)OCO3)CC2(CCCC(COC(=O)NCCc3ccc(Cl)cc3)O2)O1` (stereo partly specified), -0.397.
The same measure, in the same setting: with `CCO[C@H](c1cc(OC)cc([N+](=O)[O-])c1OC)[C@H](C)[C@@H](OC)[C@H](C)C=CCC(=O)OC` the figure was -0.103.
Same read-out and setting: next, `CCN(CC)CC(O)CN1CCCCc2nc(C)c(C)cc21` (stereo unspecified): -0.125.
For `O=C1CCCC=C1C(O)c1ccc([N+](=O)[O-])cc1` (stereo unspecified), the composite z-score is -0.499.
For `CCOC(=O)[C@H](Cc1ccccc1)NC(=O)CCC1CC(OC(=O)NCCc2ccc(F)cc2)CC2(CCCC(COC(=O)NCCOc3ccccc3)O2)O1` (stereo partly specified), the composite z-score is -0.296.
As for `COC(=O)[C@H](Cc1ccccc1)NC(=O)[C@@H](C)CO`, the composite z-score was -0.32.
For the compound `CCOC(=O)CCN1C(=O)[C@H]2[C@H]3[C@H](O)[C@H](O)CC(=NOCC=C(C)CCC=C(C)C)[C@H]3CC[C@H]2C1=O`, the composite z-score was -0.488.
Still for that read-out and setting: with `O=C1[C@H]2[C@H]3[C@H](O)[C@H](O)CC(=NO[C@@H]4O[C@H](CO)[C@@H](O)[C@H](O)[C@H]4O)[C@H]3CC[C@H]2C(=O)N1c1ccc(F)cc1F` the figure was -1.2.
The same measure, in the same setting: with `O=C1[C@H]2[C@H]3[C@H](O)[C@H](O)CC(=NOCc4ccccc4)[C@@H]3CC[C@H]2C(=O)N1c1cccc(Oc2ccccc2)c1` the figure was -0.699; with `O=C1C2=CC[C@H]3C(=O)N(C[C@@H]4CCCO4)C(=O)[C@H]3[C@H]2[C@H](O)[C@@H]2O[C@H]12`, -1.13; with `CCOC(=O)[C@H](CC(C)C)NC(=O)CCC1CC(OC(=O)NCc2ccc3c(c2)OCO3)CC2(CCCC(COC(=O)NCc3ccccc3)O2)O1` (stereo partly specified), -0.158.
On the same count and under the same terms, with `CON=C(C)CCN1CCCc2nc(C)c(C)cc21` the figure was -1.02.

Test system in a further assay: not listed separately
In words: probe aWnt5a binding to arrayed compounds – biochemical, biotinylated probe, 635/667 nm fluorescence, primary screen (AID 1113).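 Further: score merges 667 nm fluorescence intensity with signal-to-noise per printed feature.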 Conditions: small-molecule microarray, higher = more signal.
As for `CCOC(=O)[C@H](Cc1ccccc1)NC(=O)CCC1CC(OC(=O)NCCc2ccc(F)cc2)CC2(CCCC(COC(=O)NCc3cccc(C(F)(F)F)c3)O2)O1` (stereo partly specified), the composite z-score was -0.154.
The same measure, in the same setting: with `C[C@H]1CC[C@@H](C(=O)O)N[C@@H]1c1ccc(C#Cc2ccccc2)cc1` the figure was -0.0203.
Still for that read-out and setting: next, `C[C@H]1CC[C@H]2C(=O)OC(COc3ccc(C(C)(C)C)cc3)CN2[C@@H]1c1ccc(Br)cc1` (stereo partly specified): -0.277; `OC[C@H]1O[C@H](C#Cc2ccccc2)C=C[C@@H]1O`: 0.0251; `CC(C)(C)N1C(=O)[C@H]2[C@H]3[C@H](O)[C@H](O)CC(=NOC[C@@H](O)COCc4ccco4)[C@@H]3CC[C@H]2C1=O`: -0.0685.
On the same count and under the same terms, next, `COC(=O)[C@H](C)NC(=O)CCC1CC(OC(=O)NCc2ccc3c(c2)OCO3)CC2(CCCC(COC(=O)NCc3ccccc3)O2)O1` (stereo partly specified): -0.001; `O=C1[C@H]2[C@H]3[C@H](O)[C@H](O)CC(=NOC[C@@H](O)COCc4ccco4)[C@@H]3CC[C@H]2C(=O)N1Cc1ccccc1`: -0.152; `COc1ccc(COC(=O)NN=C2C[C@@H](O)[C@@H](O)[C@@H]3[C@@H]4C(=O)N(C5CCCCC5)C(=O)[C@@H]4CC[C@@H]23)cc1`: -0.0529.
In the case of `CC(=O)OC[C@H]1O[C@@H](ON=C(C)CCN2CCCCc3nc(C)c(C)cc32)[C@H](OC(C)=O)[C@@H](OC(C)=O)[C@@H]1OC(C)=O`, the composite z-score is -0.0337.
In turn, `CCOC(=O)[C@H](CC(C)C)NC(=O)CCC1CC(OC(=O)NCc2ccc3c(c2)OCO3)CC2(CCCC(COC(=O)NCCOC)O2)O1` (stereo partly specified) registered a composite z-score of -0.0792.
The same measure, in the same setting: next, `CO[C@H]1COC(=O)[C@H](C)COC(=O)[C@@H](OCc2ccccc2)C=C[C@@H]1C`: -0.123; `CCOC(=O)[C@H](Cc1ccccc1)NC(=O)CCC1CC(OC(=O)NCc2cccc3ccccc23)CC2(CCCC(COC(=O)NCCOc3ccccc3)O2)O1` (stereo partly specified): -0.176.
The compound `CCc1cc2c(nc1CC)CCN(CCC(C)=NOC[C@@H](C)[C@H](OCc1ccccc1)C(C)C)C2` came in with a composite z-score of -0.247.
Regarding `O=C1CCCC=C1C(O)C1CCCCC1` (stereo unspecified), the composite z-score turned out to be 0.0088.
Same read-out and setting: with `CC(C)=CCCC(C)=CCON=C1C[C@@H](O)[C@@H](O)[C@@H]2[C@@H]3C(=O)N(Cc4ccc5c(c4)OCO5)C(=O)[C@@H]3CC[C@@H]12` the figure was 0.0388.
On the same count and under the same terms, with `CC(C)=CCCC(C)=CCON=C1[C@H]2CCn3c(=O)n(-c4ccccc4)c(=O)n3[C@H]2[C@H](O)[C@@H]2O[C@H]12` the figure was -0.154; with `C=CCOCC1CN2[C@@H](CC[C@@H](C)[C@@H]2c2ccc(Br)cc2)C(=O)O1` (stereo partly specified), -0.219; with `CCCC[C@H]1CN2[C@@H](CC[C@@H](C)[C@@H]2c2ccc(Br)cc2)C(=O)O1`, -0.158.
The same measure, in the same setting: with `CC(C)CON=C1[C@H]2CCn3c(=O)n(C)c(=O)n3[C@H]2[C@H](O)[C@@H]2O[C@H]12` the figure was -0.127; with `O=C1C=C[C@@H](O)[C@@H]2[C@@H]3C(=O)N(c4cccc(Oc5ccccc5)c4)C(=O)[C@@H]3CC[C@@H]12`, -0.152.
`Cc1cc(C)c(-c2cc([C@H](C)ON=C[C@@H](C)[C@H](OCc3ccccc3)C(C)C)on2)c(C)c1` displayed a composite z-score of -0.0403.
On the same count and under the same terms, next, `C[C@@H]1C=CCC(=O)OC[C@H](C)C(=O)N[C@@H](Cc2ccccc2)C(=O)OC1`: -0.118; `CCOC(=O)NN=C1C[C@@H](O)[C@@H](O)[C@@H]2[C@@H]3C(=O)N(C[C@@H]4CCCO4)C(=O)[C@@H]3CC[C@H]12`: -0.169.
`COc1ccc(-c2cnnc(CCCn3ccnc3-c3ccccc3)n2)cc1` returned a composite z-score of -0.103.
Same read-out and setting: next, `CCOC(=O)[C@H](Cc1ccccc1)NC(=O)CCC1CC(OC(=O)NCc2ccc3c(c2)OCO3)CC2(CCCC(COC(=O)NCCc3ccc(Cl)cc3)O2)O1` (stereo partly specified): -0.124.
The same measure, in the same setting: next, `CCO[C@H](c1cc(OC)cc([N+](=O)[O-])c1OC)[C@H](C)[C@@H](OC)[C@H](C)C=CCC(=O)OC`: -0.0383; `CCN(CC)CC(O)CN1CCCCc2nc(C)c(C)cc21` (stereo unspecified): -0.129; `O=C1CCCC=C1C(O)c1ccc([N+](=O)[O-])cc1` (stereo unspecified): -0.101.
In turn, `CCOC(=O)[C@H](Cc1ccccc1)NC(=O)CCC1CC(OC(=O)NCCc2ccc(F)cc2)CC2(CCCC(COC(=O)NCCOc3ccccc3)O2)O1` (stereo partly specified) had a composite z-score of -0.0721.
The same measure, in the same setting: with `COC(=O)[C@H](Cc1ccccc1)NC(=O)[C@@H](C)CO` the figure was -0.034; with `CCOC(=O)CCN1C(=O)[C@H]2[C@H]3[C@H](O)[C@H](O)CC(=NOCC=C(C)CCC=C(C)C)[C@H]3CC[C@H]2C1=O`, -0.103; with `O=C1[C@H]2[C@H]3[C@H](O)[C@H](O)CC(=NO[C@@H]4O[C@H](CO)[C@@H](O)[C@H](O)[C@H]4O)[C@H]3CC[C@H]2C(=O)N1c1ccc(F)cc1F`, -0.0088.
On the same count and under the same terms, with `O=C1[C@H]2[C@H]3[C@H](O)[C@H](O)CC(=NOCc4ccccc4)[C@@H]3CC[C@H]2C(=O)N1c1cccc(Oc2ccccc2)c1` the figure was -0.096; with `O=C1C2=CC[C@H]3C(=O)N(C[C@@H]4CCCO4)C(=O)[C@H]3[C@H]2[C@H](O)[C@@H]2O[C@H]12`, -0.219.
On the same count and under the same terms, with `CCOC(=O)[C@H](CC(C)C)NC(=O)CCC1CC(OC(=O)NCc2ccc3c(c2)OCO3)CC2(CCCC(COC(=O)NCc3ccccc3)O2)O1` (stereo partly specified) the figure was 0.0799; with `CON=C(C)CCN1CCCc2nc(C)c(C)cc21`, -0.0405.
